GPR151 activ: activates the human receptor GPR151. Q8TDV0. PathHunter beta-arrestin GPR151 cells, luminescence. activation, % at 11.2 µM. 650,000 compounds, 1% hits. AID 1508602; in the data active = activation above about 4.9%;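 also: 0% = median of compound wells and 100% = cells with positive control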
TEAD-YAP inh: TEAD-YAP interaction inhibition | 640,000 compounds, 1.4% hits | AID 1259422 | HEK-TIYL cells, TEAD-Gal4/YAP UAS-luciferase luminescence | inhibition, % at 9.12 µM; in the data active = inhibition above about 32%;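 also: 0% = median of test compound wells and 100% = reference inhibitor wells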
FBW7 act: activators of human E3 ligase FBW7; AlphaScreen FBW7–phospho-cyclin E peptide binding, activator screen; 650,000 compounds, 0.13% hits; Q969H0; normalized activity (activation), % at 26.1 µM; in the data active = normalized activity above about 1.9%;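 also: purified mutant Fbw7 with reduced substrate affinity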
Target sequence (Q969H0 whole entry, looked up): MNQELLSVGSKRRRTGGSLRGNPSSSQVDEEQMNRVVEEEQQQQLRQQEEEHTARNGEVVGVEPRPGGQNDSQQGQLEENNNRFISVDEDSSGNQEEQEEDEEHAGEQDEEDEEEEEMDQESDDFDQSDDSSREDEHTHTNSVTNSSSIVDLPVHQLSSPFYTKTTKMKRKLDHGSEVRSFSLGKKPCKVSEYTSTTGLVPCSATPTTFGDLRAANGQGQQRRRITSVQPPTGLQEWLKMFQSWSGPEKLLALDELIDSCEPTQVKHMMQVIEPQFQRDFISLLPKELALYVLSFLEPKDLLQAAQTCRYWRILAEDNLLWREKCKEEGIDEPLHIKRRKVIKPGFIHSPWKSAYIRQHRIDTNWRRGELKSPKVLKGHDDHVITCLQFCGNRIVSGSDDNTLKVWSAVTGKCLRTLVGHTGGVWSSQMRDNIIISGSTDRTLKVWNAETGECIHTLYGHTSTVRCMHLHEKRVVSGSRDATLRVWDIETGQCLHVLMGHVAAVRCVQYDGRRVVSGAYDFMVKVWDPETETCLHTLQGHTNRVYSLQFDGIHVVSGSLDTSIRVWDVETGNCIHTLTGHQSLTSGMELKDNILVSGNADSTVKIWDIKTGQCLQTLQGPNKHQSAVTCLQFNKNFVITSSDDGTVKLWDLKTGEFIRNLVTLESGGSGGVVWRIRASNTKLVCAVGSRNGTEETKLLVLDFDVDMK
MITF primary: inhibitors of human MITF. O75030. AlphaScreen MITF homodimerization, bead proximity signal. inhibition, % at 2.6 µM. 650,000 compounds, 0.91% hits. AID 1259374; in the data active = inhibition above about 50%;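 also: 0% = vehicle wells with protein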
MITF confirm: human MITF inhibition, confirmation | shares compounds with MITF primary | AlphaScreen MITF homodimerization, biotin/His-MITF beads | inhibition, % at 2.6 µM | 4,700 compounds, 16% hits | AID 1259372;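 active = inhibition above a cutoff derived from the DMSO control wells, cut at about 28% in these data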;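 also: 0% = MITF dimer wells with DMSO only; inhibitors lower the bead chemiluminescence by keeping MITF from dimerizing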
AS interf DR: optically interferes with AlphaScreen signal in dose response | shares compounds with MITF primary | AlphaScreen optical interference counterscreen, cell-free | IC50, µM | 480 compounds, 6% hits | AID 1259373; call rule not given here
AS interf ctr: counter-screen: compounds optically interfering with AlphaScreen; shares compounds with MITF primary; LysRS AlphaScreen counterscreen, signal interference, triplicate; inhibition, % at 2.6 µM; 4,700 compounds, 7.6% hits;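 active = inhibition above a cutoff derived from the DMSO control wells, cut at about 30% in these data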
* marks the source's active call; other numbers are inactive results; · = no result given. A selection: hits, their analogues and other compounds. The true share with any hit is near 3.4%.

SMILES | GPR151 activ | TEAD-YAP inh | FBW7 act | MITF primary | MITF confirm | AS interf ctr | others
Cc1ccc(CN2CCN(S(=O)(=O)c3ccccc3[N+](=O)[O-])CC2)cc1 | 2.3 | 8.2 | -0.5 | 58.3* | 12.4 | 20.7
COc1cccc(CN2CCN(C3CCCC3)CC2)c1OC | 0.1 | 8.2 | -0.2 | 61.1* | 4.0 | 17.8
CC(=O)c1cccc(OCCN2CCN(C)CC2)c1 | -0.1 | -8.1 | -0.1 | 57.0* | 9.0 | 16.0
COc1cc(CN2CCN(Cc3ccc4c(c3)OCO4)CC2)c([N+](=O)[O-])cc1OC | 2.4 | 1.9 | -0.3 | 68.7* | 16.6 | 19.5
O=C1OC(c2cc(C3=N/C(=C\c4ccccc4)C(=O)O3)cc(C3=N/C(=C/c4ccccc4)C(=O)O3)c2)=N/C1=C\c1ccccc1 | -0.2 | 9.4 | -0.2 | 58.2* | 30.5* | 5.4
COc1ccc(/C=C2\SC(=S)N(CCC(=O)N3CCOCC3)C2=O)cc1 | 1.5 | 2.9 | 0.1 | 8.5 | · | ·
Cc1ccccc1S(=O)(=O)NNC(=O)C(=O)NNc1ccccn1 | 1.2 | -0.6 | -0.3 | 53.7* | 47.0* | 75.1*
CCCCCC(=O)CC[C@@H]1[C@@H](C/C=C\CCCC(=O)O)[C@@H](O)C[C@@H]1O | -2.3 | · | · | 56.4* | -0.4 | 12.5
O=C(NC1CCN(C(=O)CN2CCOCC2)CC1)c1ccccc1F | -0.6 | -0.8 | 0.7 | 69.1* | -11.9 | -10.7
C/C(=N\Nc1nc2ccccc2o1)c1ccccn1 | -1.8 | -9.4 | -0.9 | 55.0* | 3.5 | 3.3
COc1cccc(CNCC(=O)NCc2ccc3c(c2)OCO3)c1 | -0.3 | 3.7 | -0.1 | 59.5* | 9.1 | 14.4
CCC(C1=C(O)CC(C)(C)CC1=O)C1C(=O)CC(C)(C)CC1=O (stereo not given) | -0.6 | 8.0 | -0.1 | 52.6* | 2.2 | 1.1
COc1cc(CN2CCN(Cc3cccc(Cl)c3)CC2)c([N+](=O)[O-])cc1OC | 1.1 | -6.2 | -0.3 | 56.5* | 19.7 | 24.1
C#CCSc1nc2sc3c(c2c(=O)n1CC=C)CCC3 | 0.5 | 14.8 | 0.0 | 10.5 | · | ·
C=CCc1cc(Cl)ccc1OCCCN1CCOCC1 | 3.8 | 10.9 | -0.1 | 71.0* | -1.1 | 6.9
Cc1cc(C(=O)N(CCn2cccn2)c2nc3c(F)cccc3s2)on1 | 3.1 | -27.4 | -0.2 | -3.3 | · | ·
CCN1CCN(CCOc2ccccc2CO)CC1 | -0.3 | 6.9 | -0.9 | 39.3 | · | ·
COc1cccc(CN2CCCCC2c2cccnc2)c1OC (stereo not given) | 0.3 | -5.8 | -0.1 | 73.4* | 14.0 | 13.5
O=C1CCN(Cc2cccnc2)CCN1Cc1ccc(F)cc1Cl | 0.6 | 8.0 | 0.3 | 13.0 | · | ·
O=C(c1cccc(Br)c1)N1CCN(c2ccccc2)CC1 | 0.0 | -16.4 | -0.1 | -8.8 | · | ·
CN1CCCN(Cc2ccc([N+](=O)[O-])s2)CC1 | 0.1 | 0.3 | 0.0 | 51.9* | 4.1 | 6.1
COc1ccc(CCNC(=O)COc2ccc(Cl)cc2)cc1 | -0.3 | -4.3 | 0.0 | -6.0 | · | ·
Cc1ccc(S(=O)(=O)N/N=C/C=C/c2ccc(N(C)C)cc2)cc1 | -0.4 | 6.8 | 0.0 | 3.3 | · | ·
CC(=O)N1CCN(Cc2cc(C)ccc2C)CC1 | 1.2 | 8.0 | 0.1 | 0.9 | · | ·
Cc1cc(S(=O)(=O)N2CCCCCC2)ccc1-n1cnnn1 | -0.3 | -3.8 | -0.1 | 9.1 | · | ·
SMILES | GPR151 activ | TEAD-YAP inh | FBW7 act | MITF primary | MITF confirm | AS interf ctr | others
Cc1ccccc1C(OCC(O)CNCc1ccccn1)c1ccccc1 (stereo not given) | 2.3 | -7.2 | -1.2 | 50.7* | 13.1 | 33.4*
CC(=O)Nc1cccc(NC(=O)C(CCS(C)(=O)=O)N2Cc3ccccc3C2=O)c1 (stereo not given) | 0.6 | 1.9 | 0.0 | 15.2 | · | ·
COc1ccc(C2CC(=O)C=C(Nc3ccc(Br)cc3)C2)cc1OC (stereo not given) | 0.5 | -5.8 | 0.1 | 10.8 | · | ·
COc1cc(C)ccc1OCCOCCN1CCCC(C)C1 (stereo not given) | 1.2 | -0.7 | -0.5 | 63.2* | -11.3 | -6.7
O=C(O)CNS(=O)(=O)Cc1ccccc1 | -1.5 | -1.9 | 0.1 | -6.9 | · | ·
CN(C)CCCN(CCCN(C)C)Cc1ccc(F)c(Br)c1 | 1.2 | 3.8 | -0.1 | 52.9* | -13.2 | -3.9
O=C(/C=C/Nc1cccc2cccnc12)c1ccccc1 | -1.1 | -51.5 | 0.0 | 16.2 | · | ·
COc1ccc(CN2CCCC(C(=O)N3CCCCCC3)C2)cc1OC (stereo not given) | 0.0 | 0.2 | 0.0 | 60.1* | -12.7 | -7.4
CC(C)[C@@H](CO)Nc1ccnc2c(-c3ccoc3)cnn12 | 0.2 | -3.3 | 0.1 | -3.2 | · | ·
Cc1cc(C)c(C#N)c(SCc2nnc(-c3ccc(Cl)cc3)o2)n1 | -0.7 | 29.0 | -0.1 | 3.9 | · | ·
CCN1CCN(CC(O)COC(c2ccccc2)c2ccccc2C)CC1 (stereo not given) | -0.2 | 1.0 | 0.4 | 88.4* | 10.3 | 15.1
O=C(NCC1CCCO1)C1CCN(Cc2c[nH]c3ccccc23)CC1 (stereo not given) | -0.2 | -6.0 | -0.2 | 55.0* | -15.0 | -10.1
COCCOCC(O)CN1CCN(c2ccc(C)cc2)CC1 (stereo not given) | 1.4 | -6.7 | -0.1 | 51.7* | 4.0 | 1.3
CCNC(=O)CNS(=O)(=O)c1ccc(I)cc1 | 1.2 | 7.7 | 0.1 | -1.4 | · | ·
O=C1c2ccccc2C(=O)N1CSc1ccc(Cl)cc1 | -1.2 | -21.2 | 0.1 | -6.8 | · | ·
C/C=C/c1ccc(OCCn2cncn2)c(OC)c1 | 0.0 | -4.8 | -0.3 | 54.6* | 12.7 | 17.4
O=C(COc1ccc(Cl)cc1)NCc1n[nH]c(=S)n1-c1cccc(C(F)(F)F)c1 | -0.3 | 12.8 | 0.3 | 6.8 | · | ·
O=C1N[C@@H](Cc2ccccc2)C(=O)N2C[C@@H](NCc3cccs3)C[C@@H]12 | -0.7 | 7.6 | 1.1 | 9.7 | · | ·
CCc1cccc(NS(=O)(=O)c2ccc3c(c2)n(C)c(=O)n3C)c1 | 1.1 | 24.9 | 0.3 | 3.4 | · | ·
Cn1c(=O)c2c(nc(CN(Cc3ccccc3)Cc3ccccc3)n2CC(N)=O)n(C)c1=O | 1.7 | 21.6 | 0.0 | 0.8 | · | ·
O=C(c1ccccc1)c1cccn1CC(=O)N1CCCC1 | 0.5 | -0.1 | 0.2 | 7.0 | · | ·
CCN1CCN(CC(=O)N/N=C/c2cc(Br)cs2)CC1 | 0.3 | 19.9 | 0.6 | 67.8* | -0.9 | 3.1
Cc1cc(C2C(C#N)=C(N)N(c3ccccc3Cl)C3=C2C(=O)CC(c2ccccc2)C3)c(C)s1 (stereo not given) | 0.2 | 2.7 | 0.0 | 56.8* | -6.9 | 0.4
Cc1nc(NCC(C)C)c2c3c(sc2n1)CCCC3 | 1.1 | 4.8 | 0.0 | 52.0* | 12.2 | 17.0
COc1cccc(C(=O)N2CCN(Cc3cc(Br)ccc3OC)CC2)c1 | 0.1 | -12.8 | 0.0 | 58.4* | 12.5 | 14.4
SMILES | GPR151 activ | TEAD-YAP inh | FBW7 act | MITF primary | MITF confirm | AS interf ctr | others
COc1cccc(NC(=O)C(=O)NCCC(C)C)c1 | -1.1 | -58.5 | 0.1 | 0.2 | · | ·
Nc1ccc2nc(-c3ccc([N+](=O)[O-])cc3)[nH]c2c1 | -4.7 | -13.2 | 0.1 | 3.1 | · | ·
COc1ccc(NC(=O)CSc2nnc(-c3cccnc3)s2)c([N+](=O)[O-])c1 | 1.0 | -6.2 | 0.1 | -7.6 | · | ·
O=[N+]([O-])c1ccccc1CN1CCN(C2CCCCCC2)CC1 | 0.3 | -0.3 | 0.1 | 74.9* | 22.5 | 4.0
C/C=C/c1ccc(OCCCCn2cncn2)c(OC)c1 | 1.9 | 2.0 | 0.5 | 55.0* | -10.2 | -8.0
COc1cc(OC)c(OC)cc1CN1CCC(N2CC(C)OC(C)C2)CC1 (stereo not given) | 0.4 | 8.7 | -0.2 | 89.4* | -8.2 | -6.2

Source: PubChem BioAssay
